# Most compounds without a hit are left out; they make up all but 32% or so of the library.
# CYP2C19 activ: increases human CYP2C19 enzyme activity | P33261 | recombinant CYP2C19, luciferin-H EGE luminescence; hits give high values; 0 = fully inhibited enzyme, 1 = untreated enzyme | activation factor at 5 µM | 96,000 tested, under 10 active | AID 1025;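 active means activation factor of at least 2 at 5 µM in the primary screen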;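 further: 0 = wells with 2.5 mM tranylcypromine and 1 = vehicle-only wells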
# CYP2C9 inh: human CYP2C9 inhibition | P11712 | CYP2C9 Supersomes, luciferin-H conversion, luminescence | inhibition, % at 5 µM | actives 20% (n = 96,000) | AID 777;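 active means blocking of liver enzyme CYP2C9 beyond about 50% at 5 µM, limit read from the data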
# Target sequence (P11712 whole entry, looked up): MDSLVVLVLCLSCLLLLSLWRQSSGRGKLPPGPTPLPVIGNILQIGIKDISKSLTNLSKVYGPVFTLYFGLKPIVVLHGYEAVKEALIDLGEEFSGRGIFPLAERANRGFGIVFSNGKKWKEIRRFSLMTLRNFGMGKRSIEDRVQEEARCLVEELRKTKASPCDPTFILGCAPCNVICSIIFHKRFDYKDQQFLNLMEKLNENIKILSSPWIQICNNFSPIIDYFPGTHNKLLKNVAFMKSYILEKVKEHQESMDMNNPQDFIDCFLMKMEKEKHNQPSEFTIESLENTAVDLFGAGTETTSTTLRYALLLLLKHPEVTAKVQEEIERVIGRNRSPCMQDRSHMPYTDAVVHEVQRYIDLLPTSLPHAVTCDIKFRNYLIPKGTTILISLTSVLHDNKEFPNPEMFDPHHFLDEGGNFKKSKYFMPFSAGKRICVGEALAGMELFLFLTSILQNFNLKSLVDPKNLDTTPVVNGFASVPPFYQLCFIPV
# PostGolgi yeast: growth inhibition of a yeast mutant, post-Golgi transport screen; post-Golgi transport phenotypic cell assay; inhibition, % at 10 µM; actives 0.9% (n = 98,000); AID 739;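 further: yeast cells grown in 1536-well plates; yeast grown about 18 h at 30C before absorbance read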
# PostGolgi ctrl: growth of the yeast control strain, post-Golgi counter-screen; efflux-deficient yeast background strain, growth absorbance A615, 16 h; inhibition, % at 10 µM; actives 5% (n = 98,000)
# CYP2C19 inhib: inhibitors of human CYP2C19. P33261. AID 778. inhibition, % at 5 µM. CYP2C19 Supersomes, luciferin-H EGE luminescence, 30 min. actives 21% (n = 96,000);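 active means CYP2C19 inhibition above a set limit at 5 µM in the primary screen, cut at about 50% in these data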;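 further: plate controls were negative control wells for no effect and 2.5 mM tranylcypromine positive control for full effect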
# CYP2C9 act: increases human cytochrome P450 2C9 activity; actives 1.4% (n = 96,000); P11712; activation factor at 5 µM; recombinant CYP2C9, luciferin-H conversion, luminescence; hits give high values; factor 1 = untreated enzyme, 0 = blocked; AID 1024;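 active means activation factor of 2 or more for CYP2C9 at a 5 µM dose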;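 further: 0 = sulfaphenazole-blocked wells and 1 = vehicle-only wells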
# * = called active by the depositor; . = no result given. Unless noted, no stated cut-off is given here; in the data, active means inhibition above about 30%; inactive means the rest.
SMILES,CYP2C19 activ,CYP2C9 inh,PostGolgi yeast,PostGolgi ctrl,CYP2C19 inhib,CYP2C9 act
Cc1cc(C)c(NC(=O)CC(C)(C)C)c(Cl)c1,1,3,5,3,2,1
O=C(CSc1ccc2nnc(-c3ccncc3)n2n1)Nc1ccc2c(c1)OCO2,0.9,58*,-1,13,6,0.4
CCc1ccccc1N(C(=O)CCC(=O)Nc1cc(C)on1)C(C(=O)NC1CCCC1)c1ccco1 (stereo not drawn),0.3,58*,.,.,75*,0.4
CCCNCC1COc2ccccc2O1 (stereo not drawn),1.1,-15,-5,-9,-10,1.1
CC(C)Sc1nc(N2CCOCC2)c2c3c(sc2n1)COC(C)(C)C3,0.6,58*,-3,43*,36,0.4
CNC(=O)CSc1nnnn1CCCOC,1.1,-26,12,2,-6,1.3
Cc1ccc2sc(-c3ccc(NC(=O)c4cc(-n5cnnc5)ccc4Cl)cc3)nc2c1,0.7,14,1,4,29,0.9
CCNC(=O)CSc1nnc(-c2ccc(OC)cc2)n1CC(C)C,0.9,21,1,5,11,0.8
COc1ccc(CCNC(=O)CSc2nnc(CNC(=O)c3ccccc3F)o2)cc1OC,0.9,15,16,1,6,0.8
COc1cccc(C(=O)Nc2nnc(-c3cccs3)o2)c1,0.8,40,-8,39*,21,0.6
Cc1cc2occ(CC(=O)NC3=NCCS3)c2cc1C(C)C,0.7,-20,-2,14,26,1.2
CCc1c(C)nc(N)n2c(SCC(=O)N3CCCc4ccccc43)nnc12,1,-11,7,12,-5,1.1
CCOC(=O)C1=C(C)NC(SCc2cc(=O)[nH][nH]2)=C(C#N)C1c1cccs1 (stereo not drawn),0.1,79*,2,-16,90*,0.2
Clc1ccc(Nc2ccc(-n3ccnc3)nn2)cc1Cl,0,99*,9,34*,100*,0
COC(=O)c1cccc(NC(=O)c2cc3sccc3n2C)c1,0.2,53*,14,23,77*,0.5
O=S(=O)(c1ccccc1)n1nc(-c2ccccc2)nc1NCc1ccco1,0.7,40,2,36*,29,0.6
CC(=O)Nc1ccc(C(=O)OC2CCCCC2=O)cc1 (stereo not drawn),0.9,26,-6,-11,12,0.7
COC(=O)c1cccc(NS(=O)(=O)c2ccc(NC(C)=O)cc2)c1C,0.6,-36,0,6,38,1.4
CC1CCc2c(sc(N)c2C(=O)OC(C)C)C1 (stereo not drawn),0.9,-44,1,6,10,1.4
CC1(C)OC(=O)C(=CNC(CCC(N)=O)C(=O)O)C(=O)O1 (stereo not drawn),1.1,-6,-11,-7,-9,1.1
COC(=O)c1ccc(C(=O)OC)c(NC(=O)CS(=O)(=O)Cc2ccccc2)c1,0.6,45,3,3,39,0.5
CCOc1ccc(NC(=O)CNC(=O)c2cn(-c3ccccc3OC)c(=O)c3ccccc23)cc1,0.1,88*,-2,-5,86*,0.1
C=CCN(CC=C)C(=O)C(=O)c1cc(C)n(-c2ccc([N+](=O)[O-])cc2)c1C,0,44,9,7,98*,0.6
CC(C)COC(=O)C(C#N)c1nc2ccccc2nc1N1CCN(Cc2ccc3c(c2)OCO3)CC1 (stereo not drawn),0.5,79*,0,16,49,0.2
c1ccc2[nH]c(CSc3nc4ccccc4s3)nc2c1,0,53*,-6,12,98*,0.5
SMILES,CYP2C19 activ,CYP2C9 inh,PostGolgi yeast,PostGolgi ctrl,CYP2C19 inhib,CYP2C9 act
CCOCCCNC(=O)c1cn(C)c2ccc(S(=O)(=O)N(C)C3CCCCC3)cc2c1=O,1,23,-1,8,3,0.8
COc1ccc(-c2cc3ccccc3n2CC(O)CNC(CO)(CO)CO)cc1 (stereo not drawn),0.5,30,12,3,45,0.7
c1ccc(C2C3=C(CCCC3)Nc3ncnn32)cc1 (stereo not drawn),1,-13,1,-1,-2,1.1
Cc1nc2c3cc(Cl)ccc3n(CCN3CCCCC3)c2s1,0.6,28,-19,-1,45,0.7
CCn1c(=O)c(NC(=O)c2ccccc2)c2n(c1=S)CCCCC2,0.7,54*,-4,-4,32,0.5
CC1(C)CC(=O)C(C=NCCCn2ccnc2)=C(O)C1,0.5,8,14,2,48,0.9
CCOC(=O)Cn1nc(C)n(-c2ccc(C)cc2)c1=O,1.1,-2,19,2,-7,1
Cc1ccc2c(c1)c(C)cc(=O)n2CCC(=O)O,0.9,-16,-3,11,6,1.2
Clc1cccc(-c2nn3c(Cn4cnc5ccccc54)nnc3s2)c1,0.9,28,-4,11,14,0.7
CC(C)(C)OC(=O)NCCCCCc1nnc(SCC(N)=O)o1,0.9,4,0,13,12,1
O=C(N/N=C/c1ccccc1Cl)c1cccc(F)c1,0.6,29,-22,-2,44,0.7
C#CCOc1c(Br)cc(/C=N\NC(=O)CN2CCOCC2)cc1OCC,0.7,59*,3,6,31,0.4
CC(C)(C)c1[nH]nc2c1C(c1ccncc1)C(C#N)=C(N)O2 (stereo not drawn),0.4,72*,2,2,60*,0.3
Cc1ccc(/C=N\NC(=O)c2cc(OCC(F)(F)F)ccc2OCC(F)(F)F)cc1,1,21,3,2,4,0.8
O=C(Nc1ccc(F)cc1)c1sccc1SCc1cccc(C(F)(F)F)c1,0.6,65*,-5,22,36,0.4
O=C(COc1ccc2ccccc2c1Br)Nc1ncn[nH]1,0.4,9,15,9,56*,0.9
N#Cc1c(N2CCN(C(=O)c3ccccc3Cl)CC2)nc(-c2ccccc2)c2c1CCCC2,0.5,64*,3,7,50*,0.4
N#CC1=C(N)SC(N)=C(C#N)C1C1CC=CCC1 (stereo not drawn),0.2,48,4,9,84*,0.5
COc1cccc(C(=O)Nc2c3c(nn2-c2cccc(C)c2C)CS(=O)C3)c1OC (stereo not drawn),0.9,14,5,0,13,0.9

# Screens as filed in PubChem BioAssay.
